Measured values: PubChem BioAssay AID1159580 (chemical genetic matrix, 2015)
The whole screen tested about 5,500 compounds, of which about 2,000 (36%) were called active. Inconclusive results (about 18%) are left out. Rule as the data show it: active = normalized growth mostly below about 0.91 (no sharp cut-off); inconclusive = no clear call, values can overlap the other calls; inactive = mostly above about 0.92. Some of the results follow.

Experiment: chemical genetic growth profiling, strain panel (AID 1159580);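 also: tested at 20 µM; growth read once vehicle control cultures reached saturation at 30 °C; 1 = growth at the plate median or of vehicle wells; lower values mean less growth of the strain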
Details: S. cerevisiae deletion strains, growth OD

Measured: normalized growth

FC(F)(F)c1ccccc1-n1ccnc1
inactive: locus YAL021C, strain ccr4, stronger effect = lower value 0.971 | locus YAL026C, strain drs2, stronger effect = lower value 1.02 | locus YAL030W, strain snc1, stronger effect = lower value 1.01 | locus YAL040C, strain CLN3, stronger effect = lower value 1.01 | locus YBL061C, strain skt5, stronger effect = lower value 1.01 | locus YBR009C, strain hhf1, stronger effect = lower value 1.08 | locus YBR023C, strain chs3, stronger effect = lower value 1 | locus YBR171W, strain sec66, stronger effect = lower value 0.966 | locus YBR231C, strain swc5, stronger effect = lower value 1 | locus YBR279W, strain paf1, stronger effect = lower value 1 | locus YCL011C, strain gbp2, stronger effect = lower value 0.998 | locus YCL016C, strain dcc1, stronger effect = lower value 1.01 | locus YCL061C, strain MRC1 (second series), stronger effect = lower value 1 | locus YCL061C, strain MRC1, stronger effect = lower value 1 | locus YCL069W, strain vba3, stronger effect = lower value 0.999 | locus YCR088W, strain abp1, stronger effect = lower value 0.986 | locus YDL005C, strain med2, stronger effect = lower value 0.992 | locus YDL040C, strain nat1, stronger effect = lower value 1 | locus YDR001C, strain nth1, stronger effect = lower value 0.988 | locus YDR069C, strain doa4, stronger effect = lower value 0.999 | locus YDR137W, strain rgp1, stronger effect = lower value 0.949 | locus YDR159W, strain sac3, stronger effect = lower value 1.04 | locus YDR195W, strain ref2 1.03 | locus YDR297W, strain sur2, stronger effect = lower value 0.995 | locus YDR334W, strain swr1, stronger effect = lower value 0.963 | locus YDR335W, strain msn5, stronger effect = lower value 0.988 | locus YDR363W, strain ESC2, stronger effect = lower value 1.02 | locus YDR392W, strain spt3, stronger effect = lower value 0.993 | locus YEL003W, strain gim4, stronger effect = lower value 0.987 | locus YEL037C, strain rad23, stronger effect = lower value 1 | locus YEL061C, strain CIN8 (second series), stronger effect = lower value 0.995 | locus YER002W, strain NOP16, stronger effect = lower value 0.991 | locus YER015W, strain faa2, stronger effect = lower value 1 | locus YER016W, strain bim1, stronger effect = lower value 1.01 | locus YER111C, strain swi4, stronger effect = lower value 0.999 | locus YER155C, strain BEM2 (second series), stronger effect = lower value 1.04 | locus YFR010W, strain ubp6, stronger effect = lower value 1 | locus YGL167C, strain pmr1, stronger effect = lower value 1.01 | locus YGL173C, strain kem1, stronger effect = lower value 1.01 | locus YGL227W, strain vid30, stronger effect = lower value 1.02 | locus YGL240W, strain doc1, stronger effect = lower value 1.06 | locus YGL253W, strain hxk2, stronger effect = lower value 1 | locus YHR013C, strain ard1, stronger effect = lower value 0.998 | locus YHR027C, strain rpn1, stronger effect = lower value 0.99 | locus YHR030C, strain SLT2, stronger effect = lower value 0.993 | locus YHR079C, strain IRE1, stronger effect = lower value 1.01 | locus YHR142W, strain chs7, stronger effect = lower value 0.935 | locus YJL092W, strain hpr5, stronger effect = lower value 0.975 | locus YJL095W, strain BCK1 (second series), stronger effect = lower value 0.994 | locus YJL095W, strain BCK1, stronger effect = lower value 1 | locus YJL115W, strain asf1, stronger effect = lower value 0.983 | locus YJL129C, strain trk1, stronger effect = lower value 0.974 | locus YJL154C, strain vps35, stronger effect = lower value 1 | locus YJL164C, strain tpk1, stronger effect = lower value 0.978 | locus YJL166W, strain qcr8, stronger effect = lower value 1.01 | locus YJL187C, strain SWE1, stronger effect = lower value 1 | locus YJR066W, strain TOR1, stronger effect = lower value 0.936 | locus YKL160W, strain elf1, stronger effect = lower value 0.971 | locus YKR026C, strain gcn3, stronger effect = lower value 0.993 | locus YKR091W, strain srl3, stronger effect = lower value 1 | locus YLL001W, strain dnm1, stronger effect = lower value 1 | locus YLL026W, stronger effect = lower value 1 | locus YLL041C, strain sdh2, stronger effect = lower value 0.994 | locus YLR027C, strain aat2, stronger effect = lower value 0.99 | locus YLR113W, strain HOG1, stronger effect = lower value 1.05 | locus YLR221C, strain rsa3, stronger effect = lower value 0.985 | locus YLR258W, strain gsy2, stronger effect = lower value 1.03 | locus YLR262C, strain YPT6 (second series), stronger effect = lower value 0.923 | locus YLR320W, strain mms22, stronger effect = lower value 1 | locus YLR342W, strain FKS1, stronger effect = lower value 1 | locus YLR357W, strain rsc2, stronger effect = lower value 1.02 | locus YLR370C, strain arc18, stronger effect = lower value 1 | locus YLR384C, strain iki3, stronger effect = lower value 0.995 | locus YML120C, strain ndi1, stronger effect = lower value 0.979 | locus YMR058W, strain fet3, stronger effect = lower value 0.98 | locus YMR125W, strain sto1, stronger effect = lower value 1.02 | locus YMR129W, stronger effect = lower value 0.992 | locus YMR205C, strain PFK2, stronger effect = lower value 1.09 | locus YMR231W, strain pep5, stronger effect = lower value 1.02 | locus YMR307W, strain GAS1, stronger effect = lower value 1.02 | locus YNL071W, strain lat1, stronger effect = lower value 0.992 | locus YNL175C, strain NOP13, stronger effect = lower value 0.976 | locus YNL183C, strain NPR1, stronger effect = lower value 0.925 | locus YNL197C, strain WHI3, stronger effect = lower value 0.977 | locus YNL209W, strain ssb2, stronger effect = lower value 1 | locus YNL224C, strain SQS1, stronger effect = lower value 0.995 | locus YNL248C, strain rpa49, stronger effect = lower value 0.936 | locus YNL322C, strain KRE1 (second series), stronger effect = lower value 1.01 | locus YNL322C, strain KRE1, stronger effect = lower value 0.996 | locus YNR049C, strain mso1, stronger effect = lower value 0.995 | locus YOR001W, strain rrp6, stronger effect = lower value 0.949 | locus YOR070C, strain gyp1, stronger effect = lower value 1 | locus YOR080W, strain dia2, stronger effect = lower value 1 | locus YOR083W, strain WHI5 (second series), stronger effect = lower value 0.948 | locus YOR083W, strain WHI5, stronger effect = lower value 0.944 | locus YOR106W, strain vam3, stronger effect = lower value 0.951 | locus YOR231W, strain MKK1, stronger effect = lower value 0.981 | locus YOR265W, strain rbl2, stronger effect = lower value 0.991 | locus YOR270C, strain vph1, stronger effect = lower value 0.946 | locus YOR290C, strain snf2, stronger effect = lower value 0.939 | locus YPL051W, strain arl3, stronger effect = lower value 0.98 | locus YPL078C, strain atp4, stronger effect = lower value 0.931 | locus YPL106C, strain sse1, stronger effect = lower value 1.02 | locus YPL240C, strain hsp82, stronger effect = lower value 0.975 | locus YPL241C, strain CIN2, stronger effect = lower value 0.998 | locus YPL256C, strain CLN2, stronger effect = lower value 1.03
